# Test results from PubChem BioAssay (NCI).
# Compounds without any hit were thinned out: in the full panel of roughly 83,000, 20% have a hit.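 Growth was measured after 48 h exposure to one concentration of compound in 96-well plates. Values under 10 count as active.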 Unmarked numbers belong to inactive results. The source made the active and inactive calls.
# System: HL-60(TB) leukemia
# Assay: NCI-60 one-dose screen, 48 h (100 = growth as untreated, 0 = no growth, -100 = all killed)
# Conditions: 10 µM unless noted
row,Structure (SMILES),growth
1,CCCCCCCCN=C(NCCCCCCCC)SCc1cccc2ccccc12,-43.4% (active)
2,Cc1ccc(Cl)c(NS(=O)(=O)c2ccc(-c3cnc(C4CC4)o3)cc2)c1,-22% (active)
3,CCCC(=O)Oc1ccc(/C(=C(\C)c2ccccc2)c2ccc(OCCN(CC)CC)cc2)cc1,39.2%
4,O=C(Nc1cccc(C2=NCCN2)c1)c1ccc(OCCCOc2ccc(C(=O)Nc3cccc(C4=NCCN4)c3)cc2)cc1,-27.3% (active)
5,c1ccc(CNCCN(CCNCc2ccccn2)Cc2ccc3ccccc3c2)nc1,-34.5% (active)
6,CN(C)c1ccc(Nc2cc(-c3cccc(OC(F)(F)F)c3)nc3ccc(N4CCCC4)cc23)cc1,-15.6% (active)
7,COc1ccc(C(=O)c2cc(C)c(OC)c(C)c2)c(OC)c1O,-25.8% (active)
8,Cc1ccc(C(=O)/C(=C/c2ccc([N+](=O)[O-])cc2)S(=O)Cc2ccccc2)cc1 (centres undefined),36.8%
9,O=C(CNc1c(Cl)cccc1Cl)Nc1ccc(-c2nc3ccccc3s2)cc1,70.7%
